Records with an inconclusive call do not appear. A number with no mark means an inactive call. The source made the active and inactive calls. Calls follow the shape of the dose curve; as a rule, active = well fitted cell-killing curve with a large enough effect; inconclusive = small, poorly fitted or top-dose-only effect, or effect the other way; inactive = no such curve, though single readings can be large or run the other way.
Each compound was assayed on HeLa (assay: Confirmatory qHTS for gynecologic anti-cancer compounds from libraries of approved drugs and bioactive compounds). Conditions: gynecologic cancer cell panel viability, ATPlite luminescence, 48 h; series mostly up to 57.6 µM; activity change, negative = viability loss: at the top concentration.
Procedure, shortened: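 ATP-based luminescent viability (ATPlite) after 48 h drug treatment at 37 °C, 5% CO2, across 57.5 uM–0.977 nM in 1:3 steps. Cells seeded at 1,000 per well 16 h beforehand; IC50 values computed, HEK 293T as selectivity control.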
% is scaled to controls: 0 for no effect and ±100 for the full control effect; potency is read from the fitted curve at half-maximal effect.
Also: nearly all actives have a fitted effect of over 55% in size.

Row | Structure (SMILES) | Potency | activity change, negative = viability loss
1 | COc1cc2nccc(Oc3ccc(NC(=O)Nc4cc(C)on4)c(Cl)c3)c2cc1OC | 15.3 µM (active) | –
2 | CN(C)C1CCN(C(=O)c2ccc(NC(=O)Nc3nc(N4CCOCC4)nc(N4CCOCC4)n3)cc2)CC1 | 0.769 µM (active) | –
3 | CCN(CC)CCNC(=O)c1c(C)[nH]c(/C=C2\C(=O)Nc3ccc(F)cc32)c1C | 12.6 µM (active) | –
4 | OC[C@H]1O[C@@H](n2cnc3c(=S)nc[nH]c32)[C@H](O)[C@@H]1O | 4.32 µM (active) | –
5 | NC1(c2ccc(-c3nc4ccn5c(=O)[nH]nc5c4cc3-c3ccccc3)cc2)CCC1 | – | 5.7%
6 | Cc1[nH]c2ccccc2c1CCNCc1ccc(/C=C/C(=O)NO)cc1 | 0.432 µM (active) | –
7 | Cc1ccc(C(=O)Nc2ccc(Oc3cc4cnn(C)c4cc3-c3cn[nH]c3)c(F)c2)c(=O)n1-c1ccc(F)cc1 | 8.63 µM (active) | –
8 | Cc1cc(Nc2cc(N3CCN(C)CC3)nc(/C=C/c3ccccc3)n2)n[nH]1 | 1.72 µM (active) | –
9 | C#C[C@]1(O)CC[C@H]2[C@@H]3CCC4=CC(=O)CC[C@@H]4[C@H]3CC[C@@]21CC | 3.85 µM (active) | –
10 | CC(=O)c1cnc2ccc(-c3cc(Cl)c(O)c(Cl)c3)nc2c1NC1CCC(CN(C)C)CC1 (stereo unspecified) | 0.0993 µM (active) | –
11 | COc1cc2c(Nc3ccc(NC(=O)c4ccccc4)cc3)ncnc2cc1OCCCN1CCOCC1 | 21.7 µM (active) | –
12 | Cn1cnc([N+](=O)[O-])c1Sc1ncnc2nc[nH]c12 | 4.85 µM (active) | –
13 | CC(Oc1cc(-n2cnc3ccc(CN4CCN(C)CC4)cc32)sc1C(N)=O)c1ccccc1C(F)(F)F (stereo unspecified) | 2.43 µM (active) | –
14 | CC(=O)NCC(=O)N1C2CCC1c1cc(Nc3ncc(C(F)(F)F)c(NC4CCC4)n3)ccc12 (stereo unspecified) | 1.09 µM (active) | –
15 | CN1C(=O)C(Cc2c[nH]c3ccccc23)NC1=S (stereo unspecified) | – | -2.78% [at 19.5 µM]
16 | COc1cc(Nc2c(C#N)cnc3cc(OCCCN4CCN(C)CC4)c(OC)cc23)c(Cl)cc1Cl | 27.3 µM (active) | –
17 | COc1cc(Nc2ncc3c(n2)-c2ccc(Cl)cc2C(c2c(F)cccc2OC)=NC3)ccc1C(=O)O | 0.685 µM (active) | –
18 | CN(C)C/C=C/C(=O)Nc1cc2c(Nc3ccc(F)c(Cl)c3)ncnc2cc1OC1CCOC1 (stereo unspecified) | 24.3 µM (active) | –

Row | Structure (SMILES) | Potency | activity change, negative = viability loss
19 | CCCC(Nc1nc(-c2ccc(NC(=O)NCC)c(OC)c2)ncc1C)c1cccnc1 (stereo unspecified) | 0.153 µM (active) | –
20 | CCCCN(CCCC)C(=O)CN1C[C@H](c2ccc3c(c2)OCO3)[C@@H](C(=O)O)[C@@H]1c1ccc(OC)cc1 | – | 11.9%
21 | CCc1nc(C(N)=O)c(Nc2ccc(N3CCC(N4CCN(C)CC4)CC3)c(OC)c2)nc1NC1CCOCC1 | 3 µM (active) | –
22 | NC(=O)c1cnc(-c2ccc(C3(N)CCC3)cc2)c(-c2ccccc2)c1 | 30.6 µM (active) | –
23 | c1nc2nc(Nc3ccc(N4CCOCC4)cc3)nc(NC3CCCCC3)c2[nH]1 | 1.88 µM (active) | –
24 | CN(C)CC/C=C1\c2ccccc2COc2ccccc21 | – | -17.2%
25 | CC(C)n1nc(-c2cc3cc(O)ccc3[nH]2)c2c(N)ncnc21 | 5.44 µM (active) | –
26 | CCCCc1oc2ccc(NS(C)(=O)=O)cc2c1C(=O)c1ccc(OCCCN(CCCC)CCCC)cc1 | 24.3 µM (active) | –
27 | CC[C@@]1(O)C(=O)OCc2c1cc1n(c2=O)Cc2c-1nc1ccccc1c2/C=N/OC(C)(C)C | 7.69 µM (active) | –
28 | CN(C)c1ccc(-c2nc3ncc(Cl)c(N4CCN(CC(=O)Nc5nccs5)CC4)c3[nH]2)cc1 | 2.37 µM (active) | –
29 | CCc1c2c(nc3ccc(OC(=O)N4CCC(N5CCCCC5)CC4)cc13)-c1cc3c(c(=O)n1C2)COC(=O)[C@]3(O)CC | – | -8.27%
30 | O=C(c1ccc(F)c(F)c1Nc1ccc(I)cc1F)N1CC(O)([C@@H]2CCCCN2)C1 | 21.7 µM (active) | –
31 | CCn1cc(-c2ccnc3[nH]c(-c4cccc(CN(C)C)c4)cc23)c(-c2ccc(NC(=O)N(C)C)cc2)n1 | 2.98 µM (active) | –
32 | OCc1ccc(-c2ccc(-c3ccc(CO)s3)o2)s1 | – | 0.688% [at 19.5 µM]
33 | CN1CCCC(n2nc(Cc3ccc(Cl)cc3)c3ccccc3c2=O)CC1 (stereo unspecified) | – | -18.5%
34 | CC[C@@]1(O)C(=O)OCc2c1cc1n(c2=O)Cc2cc3c(CN(C)C)c(O)ccc3nc2-1 | 8.63 µM (active) | –
35 | CCC1C(=O)N(C)c2cnc(Nc3ccc(C(=O)NC4CCN(C)CC4)cc3OC)nc2N1C1CCCC1 (stereo unspecified) | 0.0049 µM (active) | –
36 | COC(=O)c1ccc2c(C(=Nc3ccc(N(C)C(=O)CN4CCN(C)CC4)cc3)c3ccccc3)c(O)[nH]c2c1 | 24.3 µM (active) | –

Source: PubChem BioAssay AID1345085 (National Center for Advancing Translational Sciences (NCATS), 2018)
